According to the supplement of paper PMC12632987:

T1: USP38, Q8NB14
T1 chain: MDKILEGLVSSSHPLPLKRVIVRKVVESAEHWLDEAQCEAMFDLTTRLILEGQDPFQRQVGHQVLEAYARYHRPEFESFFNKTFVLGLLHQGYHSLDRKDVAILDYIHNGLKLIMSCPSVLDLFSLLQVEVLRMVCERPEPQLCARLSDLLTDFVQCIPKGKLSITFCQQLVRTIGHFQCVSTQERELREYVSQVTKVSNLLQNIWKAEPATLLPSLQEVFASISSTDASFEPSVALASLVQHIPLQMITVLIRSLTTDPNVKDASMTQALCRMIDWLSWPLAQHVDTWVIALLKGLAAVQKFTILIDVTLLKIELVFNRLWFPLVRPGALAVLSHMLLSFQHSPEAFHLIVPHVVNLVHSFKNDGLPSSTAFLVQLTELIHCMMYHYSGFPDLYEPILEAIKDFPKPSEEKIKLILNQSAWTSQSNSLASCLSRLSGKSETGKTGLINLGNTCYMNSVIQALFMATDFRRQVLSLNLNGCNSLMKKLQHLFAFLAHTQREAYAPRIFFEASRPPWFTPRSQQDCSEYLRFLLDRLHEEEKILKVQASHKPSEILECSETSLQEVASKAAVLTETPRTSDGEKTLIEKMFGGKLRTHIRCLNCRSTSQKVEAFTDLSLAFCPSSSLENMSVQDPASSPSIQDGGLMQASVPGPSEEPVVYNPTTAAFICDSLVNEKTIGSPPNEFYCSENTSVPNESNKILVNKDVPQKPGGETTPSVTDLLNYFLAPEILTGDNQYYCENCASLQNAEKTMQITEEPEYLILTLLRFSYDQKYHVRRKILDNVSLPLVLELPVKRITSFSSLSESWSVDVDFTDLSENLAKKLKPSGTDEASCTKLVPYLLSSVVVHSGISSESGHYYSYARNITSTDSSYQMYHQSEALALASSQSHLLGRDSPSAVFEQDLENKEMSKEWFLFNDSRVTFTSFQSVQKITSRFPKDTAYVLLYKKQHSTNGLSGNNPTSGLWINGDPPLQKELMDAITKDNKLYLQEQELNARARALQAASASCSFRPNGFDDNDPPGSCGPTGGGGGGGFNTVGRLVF

B1: usp_38_diff_out_18_14_339 (protein)
chain: SSELAEAELSNLKSLTEEVKKVTERTEKIIEKLKDDPESAKSLLETRRQAYEGVIKYADEVLKRAEEEGYEELAKAAKELRDEAEKALERLEKLEKELEK
B2: usp_38_diff_out_18_14_331 (protein)
chain: SEELRKAKLDNLKLLTKEVKEDTERTLRILERLRGDPEAARSLIDTRIQALEGVIKYAEEVKKEAEEAGDEELAKAAEELKKAAEEAKRRLEEARRRLEA
B3: usp_38_diff_out_18_14_332 (protein)
chain: SEELTEQIISNLEKLTKDVKENTARTLKIVEKLKDDPESALSLLDTRIQALKGVEKYAKEVLEEAKKEGNKKLEEAAEKLLKEAKAAIKTLEEKRAALKA
B4: usp_38_diff_out_18_14_329 (protein)
chain: SEELREAILSNLKSLKKEVEKVTERTLKVLEKLKDDPESAKSLIDTRKQALDGVIKYAEEVEKEAEAAGDEETAKAAKELKKAAKEAKAKLEEAEKKLKE
B5: usp_38_diff_out_18_14_334 (protein)
chain: AAELRAATKANLKTLTAEVKENTERTLRIVDKLKDDPESALSLLDTRIQALKGVAKYAQEVKKEAEEAGDAELKAAAEALLKAAKAAIEELEKRRKELKE
B6: usp_38_diff_out_18_14_336 (protein)
chain: SEELRKAEIENLKTLLKEVKKDTERTIKIVEKLKDDKDSATSLLETRIQAYEGVIKYAEELKERAKKEGDKELIAAAEELIKAAKEAKEKLKELLKKLKA
B7: usp_38_diff_out_18_14_346 (protein)
chain: DEELAKQLKEQFESLTKEVEENTKRLKEIVEKLKDDPESALSLLETRIQALEGVIKYAEEEKKRAKAAGFEELAAAAEKLIKAAKAAKEEAEKLKKELKA
B8: usp_38_diff_out_18_14_344 (protein)
chain: SEELRKATKSNLESLKKDVKEVTERTKKIVAKLKDDPESALSLLETRIQALEGVIKYAEETLKEAEEEGDEELKKAAEELKKEAEEAKAEFEALLAALKA
B9: usp_38_diff_out_18_14_335 (protein)
chain: SEELTAATLANVKTLLEDVKKVTERTKKIVAKLKDDPESATSLLESRIQAYEGVIKYAEETLEEAKKAGDKELAAAAKELIKAAKEAKEEFEKLLAELKA
B10: usp_38_diff_out_18_14_330 (protein)
chain: SEELRKAKLSNLKSLKAEVEEVTARTLRVVERLRGDPESARALLDTRIQALDGVIKYAEEVAKEAKAAGDEELAKAAEELKEAARAARARLEAAAAALAA
B11: usp_38_diff_out_18_14_343 (protein)
chain: SEELAEAELANLKSLKEEVKRVTERTKKIIEKLKDDPEAALSLLDTRIQAYKGVIKYAEEVLKEAKKAGYEELAKAAEELKKAAEEALKELERLRKELEA
B12: usp_38_diff_out_18_14_337 (protein)
chain: SEELRQQLLENLKSLTEEVKKEKERTLKIIEKLKDDPESALSLLDTRIQALDGVIKYAKEVAKEAKEEGDKELLEAAEKLIKEAEKAKKELEKKRAELKA
B13: usp_38_diff_out_18_14_341 (protein)
chain: SAELAAATLANLKSLTAEVKEVTARTEKIVEKLKDDPEAALSLLDTRKQAYEGVITYAEEVAKEAKAAGDAELEAAAKELKKAAEEALAKMEKLRAELKA
B14: usp_38_diff_out_18_14_345 (protein)
chain: GEELEEQIKANLELLTKEVKENTERLVKILEKLKDDPESALSLIDTRLQALNGVKAYAEEELKRAKERGNEELKKAAEELIKAAEEAIKTLEELRKKLKA
B15: usp_38_diff_out_18_14_340 (protein)
chain: SDELAKATLANLKTLTEEVKKVTERTEKIIKKLADDPEAAKSLLDTRKQAYQGVITYAKEVAEEAKAAGYKELLAAAEELKKAAEEALKTLEKLEKELKA
B16: usp_38_diff_out_18_14_333 (protein)
chain: SSELEEQLISNFKSLTEEVKRDTERTLEIVEKLKDDPDAALALLDTRIQALEGVAKYAKEVKKEAEENGNEELKAAAEELLKAAEEAIKKLKEKRKELKA

Target: T1, USP38, Q8NB14
Test: median log2 fold change of GCK-ALFA target abundance (FLAG IP / Myc IP barcode read proportion) (log2 ratio); each designed protein is fused to an ALFA-tag nanobody in HEK293 cells to bring the named protein to FLAG-tagged glucokinase (GCK); Myc marks an untargeted standard; higher = target protein stabilised (more abundant)
Settings: target protein: 3xFLAG-MCP-GCK-ALFA reporter; HEK293 landing pad (RPLP)
How it was run: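 Binders fused to an ALFA nanobody were recombined as a library into HEK293 landing-pad cells, which were induced with 2 μg mL^−1 doxycycline and then transfected to express a FLAG-tagged target and a Myc-tagged standard. After 48 h, circular RNA barcodes recovered by anti-FLAG and anti-Myc immunoprecipitation of lysates were reverse transcribed, amplified and sequenced. Each binder's target abundance is the median log2 ratio of FLAG to Myc barcode read proportions, from barcodes present at ≥10^−7 in both replicates, binders carrying ≥3 barcodes per replicate, a 10^−6 pseudocount and pooled replicates.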

Row | Binder | median log2 fold change
1 | B1 | 0.0814
2 | B2 | 0.193
3 | B3 | 0.139
4 | B4 | -0.556
5 | B5 | 0.0876
6 | B6 | -0.177
7 | B7 | -0.0584
8 | B8 | 0.232
9 | B9 | -0.351
10 | B10 | 0.0025
11 | B11 | -0.329
12 | B12 | 0.0476
13 | B13 | 0.0312
14 | B14 | -0.0272
15 | B15 | -0.499
16 | B16 | -0.013
